The campaign covered roughly 68,000 compounds. About 2,700 (4%) showed an effect of 50% or more. What follows is part of a selection rich in strong results, with near analogues and random picks from the rest.

In the assay the test system is Plasmodium berghei. In words: Screen against P. berghei liver stage (PbLuc), transformed with Luciferase, at 2uM. As to conditions: tested at 2 uM. The class given is functional, HepG2.
Consider `O=C(CSC1CCCC1)N1CCN(C(=O)C2CC2c2cccs2)CC1` (configuration not stated), for which the INHIBITION was 10.39%.
On to `CCN1CCn2c(-c3cccc(F)c3)cnc2C12CCN(C(C)=O)CC2`, for which the INHIBITION is reported as -13.68%.
For `c1cnn(Cc2ccc(CN3CCC4(CCCNC4)C3)cc2)c1` (configuration not stated), the INHIBITION was determined as 0.49%.
In the case of `CNc1cccc(C2CCCN(C(=O)c3ccncc3)C2)n1` (configuration not stated), the INHIBITION was 52.89%.
Next, `CC(C)NC1CCc2c(ccc(=O)n2CCN2CCOCC2)C1` (configuration not stated): -21.78%; `CN(C)c1cc2c(nn1)CCN(C(=O)C1Cc3ccccc3S1)C2` (configuration not stated): 65.77%.
As for `CCc1nnc2n1CCN(C(=O)C(C)Oc1ccc(C#N)cc1)C2` (configuration not stated), the INHIBITION is 10.77%.
For `COCCOc1ccccc1C(=O)NCCN(C)C(C)C`, the INHIBITION is recorded as 27.5%.
In the case of `Cc1ccccc1CCCN1CCS(=O)(=O)CC1C` (configuration not stated), the INHIBITION is reported as -31.95%.
Then `O=c1[nH]c2nc(NCC3CCCO3)ncc2c(=O)n1-c1cccc(F)c1` (configuration not stated), with 61.06%; and `Cc1cc(-c2cnc(N3CCSCC3)nc2-c2ccc(C)s2)on1`, with -48.18%; and `O=C(c1ccccc1)N1C[C@H]2CC[C@@H](C1)N(S(=O)(=O)c1cccnc1)C2`, with -23.58%.
Consider `CN1C[C@@H](NC(=O)c2cc(F)cc(F)c2)C[C@H]1C(=O)NCc1ncc[nH]1`, for which the INHIBITION was -7.68%.
`O=C(c1ccc(NC2CC2)nc1)N1CCCC(n2cccn2)C1` (configuration not stated): the INHIBITION is 54.85%.
For `CC(=O)N1CC2(CCCN2Cc2ccc(Cl)cc2)Cc2ccccc21` (configuration not stated), the INHIBITION worked out at 6.9%.
Take `CC(C)(CN1CCOCC1)CN1CCC(Cc2cccc(CO)c2)C1` (configuration not stated): the INHIBITION was -7.7%.
Then `CC(C)OC(=O)c1ccc(Cl)c(NC(=O)NCCN2CCOCC2)c1`, with 50.94%.
As for `CC(C)(C)c1cc(CN2CCOCC(O)C2)n[nH]1` (configuration not stated), the INHIBITION was -67.78%.
Regarding `O=C1NC[C@@]2(C(=O)O)CN(Cc3cccc(CN4CCOCC4)c3)C[C@@H]12`, the INHIBITION was 34.46%.
Next, `COc1cc(C)ccc1S(=O)(=O)N1CC[C@](C)(O)[C@H](C)C1`: -11.41%; `CCN1CCC2(C=C(C(=O)NC3CC3)c3ccccc32)CC1`: 57.95%; `Cn1cccc1C(=O)N1CCO[C@H]2[C@H](OCc3cccnc3)CC[C@@H]21`: 0.32%.
Take `CC(NCc1ccccc1Br)c1ccc2[nH]c(=O)[nH]c2c1` (configuration not stated): the INHIBITION turned out to be 20.28%.
As to `COc1ccccc1S(=O)(=O)N1CCC(Oc2cccnn2)CC1`, the INHIBITION amounted to 33.61%.
As to `CC(Cn1cncn1)NC1CCN(Cc2cccc(O)c2)CC1` (configuration not stated), the INHIBITION is -6.77%.
Next, `Cc1nc(CCNC(=O)NCc2ccc(N(C)C)nc2)cs1`: -16.42%.
Take `Cc1c(Cl)c(C(=O)N2C[C@@H](C(=O)O)[C@H](c3cccnc3)C2)nn1C`: the INHIBITION is given as 69.71%.
Regarding `Cn1c(CN2CCCCC2)nnc1C1CCN(c2nccc(N)n2)CC1`, the INHIBITION is recorded as 21.2%.
As for `COCC1CC2(CCN(Cc3nccn3C)CC2)CN1c1ncccn1` (configuration not stated), the INHIBITION was 12.88%.
Regarding `CCc1[nH]ncc1C(=O)N1CCCC(n2cccn2)C1` (configuration not stated), the INHIBITION is listed as 2.7%.
With `CCn1c(CC2CCN(S(=O)(=O)c3cccc(C)c3)CC2)nn(C)c1=O`, the INHIBITION is 38.96%.
As for `CCCOc1ccc(CNC2CCCc3c2cnn3CC)cc1OC` (configuration not stated), the INHIBITION is recorded as 33.01%.
For the compound `COCCN1C[C@@H]2CN(Cc3cccc(C)n3)C[C@@H]2C1=O`, the INHIBITION is given as 39.92%.
`CN(C)CC(=O)NC1CC(C)(C)Cc2nc(C(C)(C)C)ncc21` (configuration not stated): the INHIBITION is listed as 68.39%.
Regarding `CCn1c(C2CCCN(Cc3ccnc4ccccc34)C2)nn(C)c1=O` (configuration not stated), the INHIBITION is given as 17.48%.
In the case of `O=C(N1CCCC1)N1CCC(Nc2ccncn2)CC1`, the INHIBITION is reported as 39.44%.
Next, `O=C(c1ccc(S(=O)(=O)NCC(F)F)cc1)N1CC[C@H]2CNC[C@H]21`: 26.74%.
Next, `c1ccc(-c2cccc(-c3ccn(CCN4CCCCC4)n3)c2)nc1`: 63.1%; `CCCN1CCN(Cc2cn(CCC(N)=O)c3ccccc23)CC1`: 38.62%.
Consider `COc1ccnc(N2CCN(C(=O)Cc3ccsc3)CC2)n1`, for which the INHIBITION was found to be 25.61%.
Regarding `Cc1nc(CN2CCCN(C(=O)CCc3ccco3)CC2)cs1`, the INHIBITION is 11.2%.
In the case of `Cc1ccc(CN2C[C@@H](OCc3csc(C)n3)[C@H]3COC[C@H]32)s1`, the INHIBITION is listed as 9.36%.
Then `CC(=O)NCCC1CCCCN1S(=O)(=O)c1ccc2ccccc2c1` (configuration not stated), with 29.89%.
Regarding `COc1nc2c(cc1C(=O)N1CCCOC(CN3CCCC3)C1)CCC2` (configuration not stated), the INHIBITION is -8.45%.
Regarding `Cc1ccc(OCC(C)NS(C)(=O)=O)cc1C` (configuration not stated), the INHIBITION is listed as 52.85%.
Then `CC(C)C1CN(C(=O)c2ccc3nccnc3c2)CCS1` (configuration not stated), with 43.29%; and `Cn1ncc2c1NC(=O)CC2c1ccc(O)cc1` (configuration not stated), with 16.01%.
For the compound `CC(NC(=O)c1cc(=O)n(C)c(=O)n1C)c1ccccc1-n1cccn1` (configuration not stated), the INHIBITION was found to be 50.97%.
For `CCCc1nnc(N2CCN(c3ccccc3OCC)CC2)o1`, the INHIBITION is -11.34%.
Consider `CN1C(=O)[C@@H]2CC[C@H]1CN(c1ncnc3ccsc13)C2`, for which the INHIBITION is listed as 14.82%.
As to `CCN1CCC(CC(=O)NCC(O)c2cccc(OC)c2)CC1` (configuration not stated), the INHIBITION is recorded as 50.32%.
Then `CS(=O)(=O)N1CCOCC12CCN(Cc1ccc(F)cc1)CC2`, with -12.74%.
